The results in this text go back to PubChem BioAssay (NCI).

Experiment [1] in a line: NCI Yeast Anticancer Drug Screen. Data for the rad50 strain (AID 155).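 Also: 0% = growth of vehicle-only cultures of the same strain.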 The settings on record: S. cerevisiae rad50 strain growth inhibition, stronger effect = higher value. In short, it runs like this:
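DNA repair mutant yeast, compound exposure, growth read-out; inhibition is taken relative to vehicle.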

Experiment [2] in a line: NCI Yeast Anticancer Drug Screen. Data for the mec2-1 strain (AID 157). The settings on record: S. cerevisiae mec2-1 strain, stronger effect = higher value. In short, it runs like this:
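Using mec2-1 yeast: add compound, measure growth, express inhibition versus vehicle-treated cultures.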

Experiment [3] can be described thus: NCI Yeast Anticancer Drug Screen. Data for the sgs1 mgt1 strain (AID 161).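 Also: 0% = growth of cultures given vehicle only.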 The settings on record: S. cerevisiae sgs1 mgt1 strain, stronger effect = higher value. In short, it runs like this: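 Compounds are added to genetically altered yeast, and growth is compared with cultures given vehicle alone to give percent inhibition.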
Experiment [4] is described as follows: NCI Yeast Anticancer Drug Screen. Data for the cln2 rad14 strain (AID 165).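 Also: 0% = growth equal to vehicle treated cultures.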 The settings on record: S. cerevisiae cln2 rad14 strain, stronger effect = higher value. A digest of the protocol:
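Yeast strain cln2 rad14, bearing defects in cell cycle control and DNA repair, serves as the test system; values reflect growth inhibition compared with vehicle.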

Experiment [5] in a line: NCI Yeast Anticancer Drug Screen. Data for the bub3 strain (AID 167). The settings on record: S. cerevisiae bub3 mutant strain, stronger effect = higher value. In short, it runs like this: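 In this screen, a yeast mutant lacking normal mitotic checkpoint function is challenged with compound. Relative growth versus vehicle gives the inhibition value.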
The nature of experiment [6]: NCI Yeast Anticancer Drug Screen. Data for the mlh1 rad18 strain (AID 175). The following applies: S. cerevisiae mlh1 rad18 strain growth inhibition, stronger effect = higher value. In short, it runs like this: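 Steps: expose repair-defective yeast to compound; measure growth; express inhibition against vehicle-treated controls.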
Setting [7] is: at 5.0 µM (retest, dose inferred, filed as 0.5).
Setting [8] is: at 50.0 µM (retest, dose inferred, filed as 5.0).

Values joined by “and” are separate entries in the source; they are usually repeats but may differ in a detail not shown here. Identical values can stand only once. The panel holds about 79,000 compounds, 15% with a hit somewhere; the sample as a whole holds those more often. Unmarked numbers belong to inactive results. Active and inactive are the calls of the source. Rule as the data show it: active = growth inhibition above about 70%; inactive = the rest.

With `CCC[CH2][Sn]([F])([CH2]CCC)[O][Sn]([F])([CH2]CCC)[CH2]CCC`, the growth inhibition in experiment [1] (setting [7]) is 51%; in experiment [1] (setting [8]), 98% (active); in experiment [1] (at 50.0 µM), 97.5% (active); in experiment [2] (setting [7]) it was 46%; in experiment [2] (setting [8]) it was 99% (active); in experiment [2] (at 50.0 µM) it was 98.9% (active). Besides, the growth inhibition was 50% in experiment [3] (setting [7]); 98% (active) in experiment [3] (setting [8]); 98.2% (active) in experiment [3] (at 50.0 µM); 34% in experiment [4] (setting [7]); 98% (active) in experiment [4] (setting [8]); 98.3% (active) in experiment [4] (at 50.0 µM). Moreover, the growth inhibition was 54% in experiment [5] (setting [7]); 96% (active) in experiment [5] (setting [8]); 98.5% (active) in experiment [5] (at 50.0 µM); 48% in experiment [6] (setting [7]); 97% (active) in experiment [6] (setting [8]); 98.2% (active) in experiment [6] (at 50.0 µM).
As for `BrCc1ccc2ncccc2c1`, the growth inhibition was 5% in experiment [1] (setting [7]); 98% (active) in experiment [1] (setting [8]); 98.5% (active) in experiment [1] (at 50.0 µM); 4% in experiment [2] (setting [7]); 99% (active) in experiment [2] (setting [8]); 98.9% (active) in experiment [2] (at 50.0 µM). The growth inhibition was 6% in experiment [3] (setting [7]); 98% (active) in experiment [3] (setting [8]); 99% (active) in experiment [3] (at 50.0 µM); 11% in experiment [4] (setting [7]); 99% (active) in experiment [4] (setting [8]); 98.5% (active) in experiment [4] (at 50.0 µM). Moreover, the growth inhibition in experiment [5] (setting [7]) is 3%; in experiment [5] (setting [8]), 99% (active); in experiment [5] (at 50.0 µM), 99% (active); in experiment [6] (setting [7]), 1%; in experiment [6] (setting [8]) it was 99% (active); in experiment [6] (at 50.0 µM) it was 98.5% (active).
On to `[Br][Sn]([CH]1CCCCC1)([CH]1CCCCC1)[CH]1CCCCC1`, for which the growth inhibition was 98% (active) in experiment [1] (setting [7]); 99% (active) in experiment [1] (setting [8]); 98.6% (active) in experiment [1] (at 50.0 µM); 100% (active) in experiment [2] (setting [7]); 100% (active) in experiment [2] (setting [8]); 99.1% (active) in experiment [2] (at 50.0 µM). In addition, the growth inhibition in experiment [3] (setting [7]) was 99% (active); in experiment [3] (setting [8]), 99% (active); in experiment [3] (at 50.0 µM), 98.5% (active); in experiment [4] (setting [7]) it was 57%; in experiment [4] (setting [8]), 98% (active); in experiment [4] (at 50.0 µM), 98.5% (active). Also, the growth inhibition in experiment [5] (setting [7]) was 23%; in experiment [5] (setting [8]) it was 99% (active); in experiment [5] (at 50.0 µM) it was 98.5% (active); in experiment [6] (setting [7]), 99% (active); in experiment [6] (setting [8]), 99% (active); in experiment [6] (at 50.0 µM) it was 98.8% (active).
`COc1cc2c3c(c1)-c1c(ccc(OC)c1OC)CC3N(CCCl)CC2` (configuration not stated): the growth inhibition in experiment [1] (setting [7]) is 15%; in experiment [1] (setting [8]), 92% (active); in experiment [1] (at 50.0 µM), 87% (active); in experiment [2] (setting [7]) it was 11%; in experiment [2] (setting [8]), 69%; in experiment [2] (at 50.0 µM), 38.9%. In addition, the growth inhibition was 7% in experiment [3] (setting [7]); 71% (active) in experiment [3] (setting [8]); 77.2% (active) in experiment [3] (at 50.0 µM); 7% in experiment [4] (setting [7]); 77% (active) in experiment [4] (setting [8]); 31.8% in experiment [4] (at 50.0 µM). Also, the growth inhibition was 13% in experiment [5] (setting [7]); 75% (active) in experiment [5] (setting [8]); 28.9% in experiment [5] (at 50.0 µM); 12% in experiment [6] (setting [7]); 78% (active) in experiment [6] (setting [8]); 86.7% (active) in experiment [6] (at 50.0 µM).
On to `ClCCN(CCCl)c1ccc(C2N(Cc3ccc(N(CCCl)CCCl)cc3Cl)CCCN2Cc2ccc(N(CCCl)CCCl)cc2Cl)cc1`, for which the growth inhibition in experiment [1] (setting [7]) is 2%; in experiment [1] (setting [8]) it was 99% (active); in experiment [1] (at 50.0 µM), 96.2% (active); in experiment [2] (setting [7]), -3%; in experiment [2] (setting [8]), 99% (active); in experiment [2] (at 50.0 µM), 98.8% (active). Also, the growth inhibition is -1% in experiment [3] (setting [7]); 99% (active) in experiment [3] (setting [8]); 97.5% (active) in experiment [3] (at 50.0 µM); -7% in experiment [4] (setting [7]); 99% (active) in experiment [4] (setting [8]); 22.1% in experiment [4] (at 50.0 µM). Besides, the growth inhibition in experiment [5] (setting [7]) was 1%; in experiment [5] (setting [8]), 99% (active); in experiment [5] (at 50.0 µM), 37%; in experiment [6] (setting [7]), 9%; in experiment [6] (setting [8]), 99% (active); in experiment [6] (at 50.0 µM), 98.2% (active).
On to `C=Cc1ccccc1` (tested in a mixture with another compound), for which the growth inhibition in experiment [1] (setting [7]) is -1%; in experiment [1] (setting [8]), 2%; in experiment [1] (at 50.0 µM), 16.1% and 1.1% and -7.7%; in experiment [2] (setting [7]), -6%; in experiment [2] (setting [8]), 0%; in experiment [2] (at 50.0 µM), -1.35% and 6.9% and -3.75%. Moreover, the growth inhibition in experiment [3] (setting [7]) is -2%; in experiment [3] (setting [8]) it was -1%; in experiment [3] (at 50.0 µM), -11.2% and -6.85% and -12.4%; in experiment [4] (setting [7]), -3%; in experiment [4] (setting [8]), 3%; in experiment [4] (at 50.0 µM), 1.25% and -3.6% and 2.15%. Moreover, the growth inhibition is -5% in experiment [5] (setting [7]); -4% in experiment [5] (setting [8]); 23.4% and 14.5% and 6.1% in experiment [5] (at 50.0 µM); -1% in experiment [6] (setting [7]); 1% in experiment [6] (setting [8]); 12.4% and 31.1% and -6.6% in experiment [6] (at 50.0 µM).
For `CC(CN1CCCCCCC1)C(C#N)(c1ccccc1)c1ccccc1` (configuration not stated), the growth inhibition in experiment [1] (setting [7]) was 4%; in experiment [1] (setting [8]) it was 47%; in experiment [1] (at 50.0 µM), 66.1%; in experiment [2] (setting [7]), 3%; in experiment [2] (setting [8]), 39%; in experiment [2] (at 50.0 µM), 47.6%. Moreover, the growth inhibition in experiment [3] (setting [7]) was 19%; in experiment [3] (setting [8]), 74% (active); in experiment [3] (at 50.0 µM), 67.5%; in experiment [4] (setting [7]), 6%; in experiment [4] (setting [8]), 46%; in experiment [4] (at 50.0 µM), 84.1% (active). In addition, the growth inhibition in experiment [5] (setting [7]) is 9%; in experiment [5] (setting [8]), 68%; in experiment [5] (at 50.0 µM), 55.4%; in experiment [6] (setting [7]), 10%; in experiment [6] (setting [8]) it was 55%; in experiment [6] (at 50.0 µM) it was 70.3% (active).
`CCCOc1ccc(/C=C/[N+](=O)[O-])cc1N`: the growth inhibition was 58% in experiment [1] (setting [7]); 99% (active) in experiment [1] (setting [8]); 99.2% (active) in experiment [1] (at 50.0 µM); 52% in experiment [2] (setting [7]); 99% (active) in experiment [2] (setting [8]); 99.5% (active) in experiment [2] (at 50.0 µM). Besides, the growth inhibition was 78% (active) in experiment [3] (setting [7]); -8% in experiment [3] (setting [8]); 99.5% (active) in experiment [3] (at 50.0 µM); 17% in experiment [4] (setting [7]); 99% (active) in experiment [4] (setting [8]); 98.9% (active) in experiment [4] (at 50.0 µM). Moreover, the growth inhibition in experiment [5] (setting [7]) is 34%; in experiment [5] (setting [8]) it was 99% (active); in experiment [5] (at 50.0 µM), 99.5% (active); in experiment [6] (setting [7]) it was 49%; in experiment [6] (setting [8]), 99% (active); in experiment [6] (at 50.0 µM), 99.3% (active).
Regarding `CC(=O)C1CCC2C3CCC4=CC(=[N+]5CCCCC5)CCC4(C)C3CCC12C` (configuration not stated), the growth inhibition is 98% (active) in experiment [1] (setting [7]); 74% (active) in experiment [1] (setting [8]); 95.4% (active) in experiment [1] (at 50.0 µM); 100% (active) in experiment [2] (setting [7]); 95% (active) in experiment [2] (setting [8]); 96.4% (active) in experiment [2] (at 50.0 µM). Besides, the growth inhibition in experiment [3] (setting [7]) was 97% (active); in experiment [3] (setting [8]), 95% (active); in experiment [3] (at 50.0 µM) it was 97.5% (active); in experiment [4] (setting [7]) it was 99% (active); in experiment [4] (setting [8]), 87% (active); in experiment [4] (at 50.0 µM), 91.7% (active). The growth inhibition in experiment [5] (setting [7]) was 99% (active); in experiment [5] (setting [8]) it was 93% (active); in experiment [5] (at 50.0 µM) it was 93.5% (active); in experiment [6] (setting [7]), 99% (active); in experiment [6] (setting [8]) it was 92% (active); in experiment [6] (at 50.0 µM), 95.8% (active).
